27 targets from the supplement of paper PMC10849652 can be followed below.

Targets with a hit are over-represented here; the source holds about 8,800 in all. About 0.5% of all pairs of compound and target were hits. Unmarked numbers belong to inactive results.

Chain of UniProt P48730 (P48730 whole entry, looked up): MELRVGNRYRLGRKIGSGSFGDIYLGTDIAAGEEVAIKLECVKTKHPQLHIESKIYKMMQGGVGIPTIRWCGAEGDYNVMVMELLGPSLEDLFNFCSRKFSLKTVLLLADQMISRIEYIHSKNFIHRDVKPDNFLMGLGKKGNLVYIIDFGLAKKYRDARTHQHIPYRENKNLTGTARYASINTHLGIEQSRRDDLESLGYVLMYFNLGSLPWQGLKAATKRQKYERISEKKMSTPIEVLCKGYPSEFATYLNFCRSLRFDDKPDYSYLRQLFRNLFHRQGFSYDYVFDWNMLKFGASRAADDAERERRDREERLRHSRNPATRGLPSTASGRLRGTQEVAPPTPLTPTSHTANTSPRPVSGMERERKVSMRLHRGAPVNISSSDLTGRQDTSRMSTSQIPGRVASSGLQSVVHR
Chain of UniProt Q6UX07 (Q6UX07 whole entry, looked up): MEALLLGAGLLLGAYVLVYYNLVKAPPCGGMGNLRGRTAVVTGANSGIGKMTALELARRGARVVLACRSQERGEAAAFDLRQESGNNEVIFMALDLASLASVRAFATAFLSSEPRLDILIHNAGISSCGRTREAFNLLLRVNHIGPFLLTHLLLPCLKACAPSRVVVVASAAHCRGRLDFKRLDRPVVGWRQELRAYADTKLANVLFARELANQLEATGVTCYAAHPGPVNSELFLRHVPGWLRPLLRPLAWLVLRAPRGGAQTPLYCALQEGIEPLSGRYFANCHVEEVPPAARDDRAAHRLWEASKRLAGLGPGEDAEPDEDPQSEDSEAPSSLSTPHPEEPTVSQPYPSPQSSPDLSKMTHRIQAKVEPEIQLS
Chain of UniProt Q9P003 (Q9P003 whole entry, looked up): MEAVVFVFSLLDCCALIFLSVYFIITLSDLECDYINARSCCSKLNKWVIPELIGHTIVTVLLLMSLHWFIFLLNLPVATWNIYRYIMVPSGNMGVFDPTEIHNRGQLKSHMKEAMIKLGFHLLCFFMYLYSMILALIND
Chain of UniProt O75122 (O75122 whole entry, looked up): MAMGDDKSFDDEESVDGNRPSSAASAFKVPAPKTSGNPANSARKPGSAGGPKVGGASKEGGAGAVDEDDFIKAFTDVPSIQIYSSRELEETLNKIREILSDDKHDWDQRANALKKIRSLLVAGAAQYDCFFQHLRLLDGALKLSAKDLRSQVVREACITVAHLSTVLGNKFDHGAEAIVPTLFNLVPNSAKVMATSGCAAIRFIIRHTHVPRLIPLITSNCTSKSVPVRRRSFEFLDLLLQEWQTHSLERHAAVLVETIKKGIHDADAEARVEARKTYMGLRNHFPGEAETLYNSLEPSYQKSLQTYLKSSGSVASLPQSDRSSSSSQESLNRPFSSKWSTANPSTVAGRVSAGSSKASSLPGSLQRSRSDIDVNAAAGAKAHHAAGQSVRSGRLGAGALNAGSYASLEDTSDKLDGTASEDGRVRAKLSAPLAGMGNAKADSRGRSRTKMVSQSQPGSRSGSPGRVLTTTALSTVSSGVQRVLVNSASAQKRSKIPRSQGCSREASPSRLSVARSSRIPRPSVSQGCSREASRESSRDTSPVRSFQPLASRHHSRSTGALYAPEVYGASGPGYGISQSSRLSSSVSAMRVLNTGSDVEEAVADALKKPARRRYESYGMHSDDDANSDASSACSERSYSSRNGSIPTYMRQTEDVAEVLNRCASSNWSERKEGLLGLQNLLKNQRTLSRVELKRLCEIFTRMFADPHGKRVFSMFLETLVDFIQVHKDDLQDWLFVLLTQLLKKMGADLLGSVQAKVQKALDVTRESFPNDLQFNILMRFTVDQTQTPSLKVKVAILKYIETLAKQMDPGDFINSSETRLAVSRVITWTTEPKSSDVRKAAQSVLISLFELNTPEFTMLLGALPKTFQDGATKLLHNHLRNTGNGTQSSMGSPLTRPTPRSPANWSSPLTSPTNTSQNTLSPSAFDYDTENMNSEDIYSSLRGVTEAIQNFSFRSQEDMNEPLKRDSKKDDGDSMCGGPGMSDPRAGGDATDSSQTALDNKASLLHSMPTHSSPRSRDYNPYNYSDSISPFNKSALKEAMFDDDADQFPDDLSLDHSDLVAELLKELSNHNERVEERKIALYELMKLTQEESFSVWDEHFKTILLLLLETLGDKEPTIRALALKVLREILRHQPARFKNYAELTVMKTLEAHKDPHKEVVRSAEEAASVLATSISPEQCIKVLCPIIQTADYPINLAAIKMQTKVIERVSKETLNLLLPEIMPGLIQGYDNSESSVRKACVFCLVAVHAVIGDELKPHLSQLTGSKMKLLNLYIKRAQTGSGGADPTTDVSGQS
Chain of UniProt P50570 (P50570 whole entry, looked up): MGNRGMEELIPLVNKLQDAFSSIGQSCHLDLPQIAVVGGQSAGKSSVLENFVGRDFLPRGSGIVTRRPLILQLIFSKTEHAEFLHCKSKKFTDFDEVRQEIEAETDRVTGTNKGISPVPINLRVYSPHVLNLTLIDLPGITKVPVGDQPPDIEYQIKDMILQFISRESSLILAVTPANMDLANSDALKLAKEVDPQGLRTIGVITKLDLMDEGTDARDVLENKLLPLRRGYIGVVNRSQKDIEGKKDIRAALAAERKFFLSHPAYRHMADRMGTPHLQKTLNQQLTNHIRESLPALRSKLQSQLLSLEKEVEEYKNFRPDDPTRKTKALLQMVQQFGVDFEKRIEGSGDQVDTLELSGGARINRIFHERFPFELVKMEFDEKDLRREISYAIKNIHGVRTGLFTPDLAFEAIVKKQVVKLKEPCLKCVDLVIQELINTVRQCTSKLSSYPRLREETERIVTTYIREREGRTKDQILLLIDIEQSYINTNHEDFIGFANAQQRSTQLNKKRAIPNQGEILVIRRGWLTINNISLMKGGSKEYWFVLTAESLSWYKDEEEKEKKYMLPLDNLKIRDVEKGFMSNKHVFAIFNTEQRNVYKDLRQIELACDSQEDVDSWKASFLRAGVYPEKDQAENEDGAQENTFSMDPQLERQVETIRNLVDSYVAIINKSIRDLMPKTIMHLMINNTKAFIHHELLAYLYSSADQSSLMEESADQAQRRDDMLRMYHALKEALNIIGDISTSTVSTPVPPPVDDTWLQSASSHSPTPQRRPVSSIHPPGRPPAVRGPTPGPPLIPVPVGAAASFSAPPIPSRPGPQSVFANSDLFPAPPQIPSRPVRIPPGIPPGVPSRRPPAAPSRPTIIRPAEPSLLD
Chain of UniProt Q9NYP3 (Q9NYP3 whole entry, looked up): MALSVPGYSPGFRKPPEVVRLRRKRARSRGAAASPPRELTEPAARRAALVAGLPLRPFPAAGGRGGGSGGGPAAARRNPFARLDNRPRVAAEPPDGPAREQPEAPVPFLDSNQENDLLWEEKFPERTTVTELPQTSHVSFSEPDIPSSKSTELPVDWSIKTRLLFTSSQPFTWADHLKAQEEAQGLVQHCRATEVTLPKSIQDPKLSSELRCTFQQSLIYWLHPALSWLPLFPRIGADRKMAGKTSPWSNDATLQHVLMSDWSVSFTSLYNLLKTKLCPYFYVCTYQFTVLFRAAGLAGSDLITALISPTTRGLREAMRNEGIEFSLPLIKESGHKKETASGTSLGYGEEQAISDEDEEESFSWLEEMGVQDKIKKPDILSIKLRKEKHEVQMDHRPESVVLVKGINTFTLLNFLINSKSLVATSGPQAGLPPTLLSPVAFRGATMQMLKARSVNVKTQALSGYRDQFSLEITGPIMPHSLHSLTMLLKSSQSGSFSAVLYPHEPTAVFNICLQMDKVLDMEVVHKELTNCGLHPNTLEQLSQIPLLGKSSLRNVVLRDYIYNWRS
Chain of UniProt O75534 (O75534 whole entry, looked up): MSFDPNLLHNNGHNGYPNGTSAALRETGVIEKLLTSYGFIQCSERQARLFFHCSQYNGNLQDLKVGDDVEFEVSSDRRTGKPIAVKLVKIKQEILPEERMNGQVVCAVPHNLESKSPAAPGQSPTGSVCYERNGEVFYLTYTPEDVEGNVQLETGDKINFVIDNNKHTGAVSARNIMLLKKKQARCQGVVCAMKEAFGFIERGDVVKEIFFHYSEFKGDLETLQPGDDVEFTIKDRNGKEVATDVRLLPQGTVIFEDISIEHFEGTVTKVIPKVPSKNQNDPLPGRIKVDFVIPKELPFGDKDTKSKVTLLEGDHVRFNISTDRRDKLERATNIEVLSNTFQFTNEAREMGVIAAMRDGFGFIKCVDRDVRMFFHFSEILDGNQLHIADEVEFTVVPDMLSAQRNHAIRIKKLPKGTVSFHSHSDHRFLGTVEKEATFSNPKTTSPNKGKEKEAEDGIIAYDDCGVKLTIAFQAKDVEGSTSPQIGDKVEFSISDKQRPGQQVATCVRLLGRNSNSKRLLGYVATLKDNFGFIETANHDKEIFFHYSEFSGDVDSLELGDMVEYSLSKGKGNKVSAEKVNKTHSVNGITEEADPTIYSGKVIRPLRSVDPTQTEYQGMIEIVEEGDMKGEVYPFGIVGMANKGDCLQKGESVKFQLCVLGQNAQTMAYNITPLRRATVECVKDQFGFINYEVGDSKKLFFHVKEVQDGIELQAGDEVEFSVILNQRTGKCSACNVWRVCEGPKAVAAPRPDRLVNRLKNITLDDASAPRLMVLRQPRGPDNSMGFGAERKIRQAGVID
Chain of UniProt Q9UJA2 (Q9UJA2 whole entry, looked up): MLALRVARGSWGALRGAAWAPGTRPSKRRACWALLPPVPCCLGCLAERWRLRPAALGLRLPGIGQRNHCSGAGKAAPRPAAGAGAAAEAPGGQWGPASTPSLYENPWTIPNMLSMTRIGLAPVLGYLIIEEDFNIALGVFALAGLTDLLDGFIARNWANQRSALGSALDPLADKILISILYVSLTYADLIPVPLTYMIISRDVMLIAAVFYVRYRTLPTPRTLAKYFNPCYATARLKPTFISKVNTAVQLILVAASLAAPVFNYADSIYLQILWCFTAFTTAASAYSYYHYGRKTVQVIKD
Chain of UniProt Q9BW66 (Q9BW66 whole entry, looked up): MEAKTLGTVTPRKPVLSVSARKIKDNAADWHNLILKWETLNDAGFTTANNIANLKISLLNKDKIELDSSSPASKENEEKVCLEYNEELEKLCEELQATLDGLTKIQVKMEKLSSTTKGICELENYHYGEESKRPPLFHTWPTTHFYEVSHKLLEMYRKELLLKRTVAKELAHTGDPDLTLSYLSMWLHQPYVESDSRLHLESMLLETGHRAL

Compound in one assay: COc1cc2nc(-c3cc(F)ccc3O)nc(N[C@@H]3CNC[C@H]3C(C)(C)O)c2cc1OC
Description: log2 fold change, soluble protein after heating vs DMSO (PISA); higher = thermal stabilisation; K562 lysate, 10 uM; active = over 0.2 and 3.5 SD of the protein, either way, in both replicates (recomputed). In outline:
(§1)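 K562 pellets were dounce-homogenised in PBS pH 7.4 with 1 mM MgCl2, and the crude extract at 1 mg/mL protein was treated with 10 μM compound for 30 min. Aliquots were heated for 3 min across 48°C-58°C, pooled, and brought to 0.5% NP-40 at 4°C; soluble protein was the supernatant after 21,000xg for 90 min. Soluble protein was quantified by TMTpro 16plex LC-MS/MS with channel sums equalised, and reported as log2 fold change in thermal stability against DMSO controls, with values from duplicates.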
With COL12A1 (UniProt Q99715), the log2 fold change is 1.32 (active).

CNIH4 (UniProt Q9P003): the log2 fold change was 0.031.

For the target CHFR (UniProt Q96EP1), the log2 fold change is 0.008.

As for DHRS13 (UniProt Q6UX07), the log2 fold change is -0.138.

For the target CSDE1 isoform 3 (UniProt O75534), the log2 fold change is 0.28. On the same count and under the same terms, in the case of CSNK1G3 isoform 4 (UniProt Q9Y6M4) it was 0.53. As to CLIP1 isoform 2 (UniProt P30622), the log2 fold change was -0.017. CYP4V2 (UniProt Q6ZWL3): the log2 fold change is -0.066. DALRD3 (UniProt Q5D0E6): the log2 fold change is -0.004.

Turning to CSNK1A1 (UniProt P48729), the log2 fold change is 0.049.

As to CHMP4A (UniProt H0YIN6), the log2 fold change is 0.104.

With CLASP2 (UniProt O75122), the log2 fold change was 0.037. For COPS9 (UniProt Q8WXC6), the log2 fold change was 0.163. On to DONSON (UniProt Q9NYP3), for which the log2 fold change was 0.028.

Take CPLX1 (UniProt O14810): the log2 fold change was -0.005.

Turning to CYP2S1 isoform 2 (UniProt Q96SQ9), the log2 fold change is -0.219.

Consider CRLS1 (UniProt Q9UJA2), for which the log2 fold change was -0.017. On the same count and under the same terms, the figure for CSNK1D (UniProt P48730) is -0.131.

CINP isoform 3 (UniProt Q9BW66): the log2 fold change was 0.064. Turning to DNM2 isoform 4 (UniProt P50570), the log2 fold change is -0.032. The same measure, in the same setting: the figure for CSNK2A1, A0A2R8Y4D6 is 0.06; for DPY19L3 (UniProt Q6ZPD9) it is -0.042.

Compound in the next assay: COc1cc2ncnc(Nc3ccc(F)c(Cl)c3)c2cc1OCCCN1CCOCC1 [gefitinib]
The assay is described as above. In outline: as §1
As to DDR1 isoform 5 (UniProt Q08345), the log2 fold change was 0.046. On to CNIH4 (UniProt Q9P003), for which the log2 fold change is 0.17. Regarding CHFR (UniProt Q96EP1), the log2 fold change was -0.03.

DHRS13 (UniProt Q6UX07): the log2 fold change was 0.036. Regarding CSDE1 isoform 3 (UniProt O75534), the log2 fold change was -0.09. Still for that read-out and setting: the figure for CLIP1 isoform 2 (UniProt P30622) is -0.005; for CSNK1A1 (UniProt P48729) it is -0.005.

For the target CLASP2 (UniProt O75122), the log2 fold change is -0.047. Consider DONSON (UniProt Q9NYP3), for which the log2 fold change was 0.075. In the case of DAZAP1 (UniProt K7EQ02), the log2 fold change was -0.084.

Consider CLASP1 isoform 4 (UniProt Q7Z460), for which the log2 fold change is 0.107. Regarding COL6A3 (UniProt P12111), the log2 fold change is 0.164.

As to CRLS1 (UniProt Q9UJA2), the log2 fold change is 0.079. For DHX32 (UniProt Q7L7V1), the log2 fold change is 0.02. Regarding CSNK1D (UniProt P48730), the log2 fold change was -0.023.

As to CINP isoform 3 (UniProt Q9BW66), the log2 fold change was -0.24. On the same count and under the same terms, the figure for DNM2 isoform 4 (UniProt P50570) is 0.029.
